Test results from the supplement of paper PMC6555819.

Key:
Experiment in all cases: PBM binding z-score (relative to random genomic background probes); higher = stronger binding; sequences stand for … in GC…GCGATTGACAGCGTAGAATGAAGG
[1] = system: FXR:RXRa (NR concentration 270 nM, RXRa partner concentration 90 nM)
In short: (§1)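 Ligand-free nuclear receptor dimers were applied to custom Agilent 4×180K protein-binding microarrays whose double-stranded probes carried direct-repeat seeds, single-nucleotide variants, half-site ablations and random human genomic background sequences in 34-nt variable regions. Incubation lasted 1 h. Binding z-scores were computed against the random background probes from regression-normalized fluorescence.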

[2] = system: LXRa:RXRa (NR concentration 270 nM, RXRa partner concentration 90 nM)
In short: as §1

[3] = system: LXRa homodimer (NR concentration 270 nM)
In short: as §1

[4] = system: LXRb:RXRa (NR concentration 270 nM, RXRa partner concentration 90 nM)
In short: as §1

[5] = system: LXRb homodimer (NR concentration 270 nM)
In short: as §1

[6] = system: PPARa:RXRa (NR concentration 270 nM, RXRa partner concentration 90 nM)
In short: as §1

[7] = system: PPARg:RXRa (NR concentration 180 nM, RXRa partner concentration 90 nM)
In short: as §1

[8] = system: PPARg:RXRa 270nM:90nM, anti-RXR (NR concentration 270 nM, RXRa partner concentration 90 nM)
In short: as §1

[9] = system: PPARg:RXRa 30nM:10nM, anti-RXR (NR concentration 30 nM, RXRa partner concentration 10 nM)
In short: as §1

[10] = system: PPARg:RXRa 90nM:30nM, anti-RXR (NR concentration 90 nM, RXRa partner concentration 30 nM)
In short: as §1

[11] = system: PPARg:RXRa DBDmut IVT, anti-RXR (DBD mutation: RXRa K156A/R161A, NR concentration 270 nM, RXRa partner concentration 90 nM)
In short: as §1

[12] = system: PPARg:RXRa IVT, anti-PPARg (NR concentration 270 nM, RXRa partner concentration 90 nM)
In short: as §1

[13] = system: PPARg DBDmut:RXRa IVT, anti-PPARg (DBD mutation: PPARg1 K132A/R137A, NR concentration 270 nM, RXRa partner concentration 90 nM)
In short: as §1

[14] = system: PPARg DBDmut IVT, anti-PPARg (DBD mutation: PPARg1 K132A/R137A, NR concentration 270 nM)
In short: as §1

[15] = system: PPARg homodimer (NR concentration 180 nM)
In short: as §1

[16] = system: PXR:RXRa (NR concentration 270 nM, RXRa partner concentration 90 nM)
In short: as §1

[17] = system: PXR homodimer (NR concentration 270 nM)
In short: as §1

[18] = system: RARa:RXR (NR concentration 270 nM, RXRa partner concentration 90 nM)
In short: as §1

[19] = system: RARa homodimer (NR concentration 270 nM)
In short: as §1

[20] = system: RARb:RXRa (NR concentration 270 nM, RXRa partner concentration 90 nM)
In short: as §1

Sequence	PBM binding z-score [1]	PBM binding z-score [2]	PBM binding z-score [3]	PBM binding z-score [4]	PBM binding z-score [5]	PBM binding z-score [6]	PBM binding z-score [7]	PBM binding z-score [8]	PBM binding z-score [9]	PBM binding z-score [10]	PBM binding z-score [11]	PBM binding z-score [12]	PBM binding z-score [13]	PBM binding z-score [14]	PBM binding z-score [15]	PBM binding z-score [16]	PBM binding z-score [17]	PBM binding z-score [18]	PBM binding z-score [19]	PBM binding z-score [20]
CGTCAAAGTTCAGGGTAACGTAACAGAAAGCAGC	4.15	3.51	1.23	2.3	0.634	3.48	3.14	3.57	1.26	2.42	0.483	1.35	0.319	0.192	2.87	2.66	1.67	2.17	1.09	4.33
TCGAGTACGTTACCAATGGGGCATTCAGCTTTCT	-0.0711	-0.26	-0.435	0.321	-0.0116	0.16	-0.0505	0.394	1.32	0.788	0.846	-0.201	-0.329	-0.495	-0.459	0.154	-0.778	0.193	-0.477	0.0471
TCTGCTAGGTCAACGATGGTCAGGTAATCTGCTA	3.43	2.96	0.163	1.53	-0.249	3.19	2.74	3.06	2.01	2.65	4.42	4.19	0.0564	-0.0875	0.216	1.61	-0.526	2.34	-0.895	3.93
CCTACTGGGCCAAAAAGGTTATTGATGCCGATAA	-0.207	0.612	0.14	1.08	-0.751	2.15	0.965	1.85	0.374	1.29	3.45	2.94	-0.965	-0.43	0.601	0.934	0.529	1.67	0.386	1.15
CGAACTAGGTCAGAACAGGACACTGAAGGATGAT	1.48	1.37	0.372	0.71	-0.177	3.15	5.08	4.56	1.8	3.43	7.14	7.36	1.14	1.38	0.688	0.996	-0.0376	1.24	0.452	2.9
CGTCGAAGGTCATAGGAGGTCAGTGAAGACAGAT	7.63	7.68	5.14	6.27	0.859	5.98	5.54	6.05	3.04	4.92	3.11	4.45	-0.37	-0.169	4.08	6.79	3.47	5.95	2.11	5.41
CATACAGGGTCAGCTAGGTCAGAGTAGGGACGGC	5.34	3.88	0.985	3.24	0.645	4.72	4.42	3.93	0.846	2.42	1.85	3.37	1.35	1.12	3.26	3.65	1.7	4.31	1.02	4.44
TTACCAAGGTGGAAGGTCGTTGATGCACGCCTTG	0.529	0.656	-0.194	0.41	-0.809	2.03	2.43	4.41	1.94	4.21	-0.302	1.09	-0.236	-1.11	0.535	0.751	-0.0879	1.26	-0.0243	0.885
GCTGCTAGGTCAACTGATGGTAAGCTAAAGCTCG	3.67	2.53	-0.233	1.66	-0.0534	3.56	2.6	2.85	0.773	2.04	5.03	3.79	-0.843	-0.572	1.33	1.29	-0.824	2.02	0.282	4.06
GGAACGAGGGCATTCGAGTTGATACCATGGCGAT	0.529	1.7	-0.438	0.458	-0.357	1.44	1.06	0.855	-0.156	0.405	3.16	2.33	1.32	-0.701	0.6	4.1	1.75	2.07	-0.391	1.93
TCTAGTTGGTCAAAGGTCACAAACTCGAAATGCG	4.94	5.27	3.15	5.16	1.49	6.4	10.9	9.72	9.69	10.3	3.16	5.98	1.2	1.06	3.78	5.56	1.54	6.79	3.07	4.77
ATCTCTAGGTAAGACTCTGTTCAGTGAAGAACGC	0.455	0.64	0.527	0.145	0.866	0.0687	0.000617	0.133	0.343	0.426	2.14	1.19	0.717	0.753	0.889	-0.0649	0.53	0.421	1.18	0.151
CGTCCAAGGTCAGAGAGGCCAGTGAATGCCGAGT	4.34	2.95	0.144	2.18	-0.662	3.93	2.04	2.45	-0.0839	1.33	2.19	2.04	-0.142	-0.792	1.17	2.83	2.62	2.56	-0.0378	4.62
ACTTACGGGTCAACTAGGTTATAGCACGCGTATA	6.74	4.89	0.702	4.49	0.758	5.8	6.09	5.5	2.25	4.51	3.88	4.98	1.29	1.61	2.6	4.26	0.766	4.91	1.54	4.36
